Assay [1] can be described thus: Cytometric Cell-Based qHTS for Inhibitors of the mTORC1 Signaling Pathway in MEF (Tsc2-/-, p53-/-) Cells (AID 2660).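 Further: Tsc2 and p53 null MEFs carrying empty vector with compound for 24 h; percent of cells above a phospho-rpS6 to PI ratio cutoff in each well; series mostly up to about 38 µM.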 In outline:
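Immunofluorescence qHTS of rpS6 Ser235/236 phosphorylation: MEFs (Tsc2-/-, p53-/-) treated 24 h, 37 C, in DMEM + 10% FBS. Alexa-488 signal normalized to PI count, referenced to rapamycin (7.5 nM) and DMSO; PI cell number recorded for viability.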

The nature of assay [2]: High Content Imaging Cell-Based qHTS for Inhibitors of the mTORC1 Signaling Pathway in MEF (Tsc2-/-, p53-/-) Cells (AID 2666).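 Further: percent of cells scored positive for phospho-rpS6 Ser235/236 immunostaining by imaging.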 The method in brief: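 Inhibition of rpS6 phosphorylation is measured by immunofluorescence imaging in empty-vector Tsc2-/-, p53-/- mouse embryonic fibroblasts after 24 hrs compound exposure at 37 degree Celsius. Results are reported as % positive cells per well.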
(In general: qHTS replaces the single test concentration by a dilution series.)

Assay [3] is described as follows: High Content Imaging Cell-Based qHTS for Inhibitors of the mTORC1 Signaling Pathway in MEF Cells (AID 2667). Further: potency means the concentration at half of the fitted maximal effect. The method in brief:
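Fixed-cell imaging of phospho-S6 (Ser235/236, Alexa-488) after 24 hrs of compound treatment at 37 degree Celsius. Signal was normalized to Hoechst, and thresholds from the highest and lowest wells split cells into % active versus % non-active.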

Assay [4] in a line: Cytometry Cell-Based qHTS for Inhibitors of the mTORC1 Signaling Pathway in MEF cells (AID 2668). Further: potency means the concentration at half of the fitted maximal effect. The method in brief:
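Phospho-rpS6 (Ser235/236) immunofluorescence over PI signal, scored as % positive cells using thresholds from 7.5 nM rapamycin and DMSO wells, after 24 h compound exposure of WT-Tsc2-rescued Tsc2-/-, p53-/- MEFs. PI cell count recorded for viability.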

For assay [5], the target named is Ubiquitin carboxyl-terminal hydrolase 2 (Homo sapiens) (UniProt O75604). The assay is described as follows: qHTS Validation Assay for Inhibitors of Ubiquitin-specific Protease USP2a Using CHOP2 as the Reporter (AID 463106). In outline: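 Inhibition is expressed relative to NEM as the full-inhibition control, with concentration-response curves classed by fit quality, magnitude and activity. Enzyme (USP2 core, 10nM) meets 25nM Ub-CHOP2 after compound preincubation; readings are taken at 60min.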

For assay [6], the target named is DNA polymerase III PolC-type (Bacillus subtilis (strain 168)) (UniProt P13267). The assay is described as follows: qHTS Validation Assay for the Inhibitors of DNA Replication in Gram-Positive Bacteria (AID 485295). Further: potency means the concentration at half of the fitted maximal effect. The method in brief:
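Double-stranded DNA product detected by PicoGreen fluorescence after EDTA quench. Compound incubated with B. subtilis holoenzyme (PolC, beta subunit, SSB, primase) before substrate addition; primed replication of M13Gori with dNTPs and NTPs at room temperature; DMSO defines 0% inhibition.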

Assay [7] deals with Tumor susceptibility gene 101 protein (Homo sapiens) (UniProt Q99816). In words: qHTS Validation Assay for Iinhibitors of HIV-1 Budding by Blocking the Interaction of PTAP/TSG101 (AID 485342; calls by dose curve). The method in brief:
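Fluorescence polarization of 50 nM FITC-PTAP peptide bound to 10 uM Tsg101 binding domain was read after 20 min room-temperature incubation with compounds, in 10 mM HEPES pH 7.5, 0.15 M NaCl, 0.01% Tween 20.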

Assay [8] can be described thus: qHTS Validation Assay to Find Inhibitors of Chronic Active B-Cell Receptor Signaling (AID 485345; active means well fitted curve in the direction sought with a large enough effect in the main read-out, with a control signal flat, not every such curve was filed as active). The method in brief:
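TMD8 ABC-DLBCL cells with dox-inducible green luciferase–IκBα fusion and red native luciferase; compounds 46 uM–3 nM, 4 h at 37C with doxycycline in 0.5% FBS IMDM. Green/red ratio normalized to basal and 10 uM MG-132.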

Assay [9] can be described thus: Validation screen for small molecules that induce DNA re-replication in MCF 10A normal breast cells (AID 463097). Further: nearly all actives have a fitted effect of over 60% in size. The method in brief: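 Read-out is Hoechst total nuclear intensity by fluorescence scanning imager, flagging increased high-DNA-content nuclei. Compounds were incubated with MCF 10A cells for 48 hr (37 C, 5% CO2) before 40 min staining.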

Records with an inconclusive call do not appear. Active and inactive are the calls of the source. Unless noted, the call rests on the fitted dose curve; in most records, active means well fitted curve in the direction sought with a large enough effect; inconclusive means small, poorly fitted or top-dose-only effect, or another doubt; inactive means no such curve, though single readings can be large; an effect the other way counts as inactive or inconclusive.

Drawing on PubChem BioAssay (NCATS), this text covers outcome and Potency for 28 molecules.

Sequence of Ubiquitin carboxyl-terminal hydrolase 2 (Homo sapiens) (O75604 whole entry, looked up): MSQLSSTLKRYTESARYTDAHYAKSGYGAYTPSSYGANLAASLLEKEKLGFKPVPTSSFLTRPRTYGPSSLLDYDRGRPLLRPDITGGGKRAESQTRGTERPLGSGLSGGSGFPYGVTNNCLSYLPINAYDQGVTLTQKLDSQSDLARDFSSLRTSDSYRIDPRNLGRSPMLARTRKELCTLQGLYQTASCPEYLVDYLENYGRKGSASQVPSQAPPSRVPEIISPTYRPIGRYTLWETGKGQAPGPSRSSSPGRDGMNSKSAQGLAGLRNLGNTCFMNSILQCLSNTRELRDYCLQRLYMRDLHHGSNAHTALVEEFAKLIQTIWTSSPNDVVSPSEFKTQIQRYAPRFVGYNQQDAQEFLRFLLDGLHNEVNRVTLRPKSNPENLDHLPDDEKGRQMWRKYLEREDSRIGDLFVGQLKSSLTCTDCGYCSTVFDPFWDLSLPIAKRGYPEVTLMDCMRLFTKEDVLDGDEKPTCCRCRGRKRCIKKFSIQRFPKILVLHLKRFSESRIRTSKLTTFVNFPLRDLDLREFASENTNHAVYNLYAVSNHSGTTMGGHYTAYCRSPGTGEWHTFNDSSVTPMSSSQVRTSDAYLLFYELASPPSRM
Sequence of Tumor susceptibility gene 101 protein (Homo sapiens) (Q99816 whole entry, looked up, the tested form may be a part): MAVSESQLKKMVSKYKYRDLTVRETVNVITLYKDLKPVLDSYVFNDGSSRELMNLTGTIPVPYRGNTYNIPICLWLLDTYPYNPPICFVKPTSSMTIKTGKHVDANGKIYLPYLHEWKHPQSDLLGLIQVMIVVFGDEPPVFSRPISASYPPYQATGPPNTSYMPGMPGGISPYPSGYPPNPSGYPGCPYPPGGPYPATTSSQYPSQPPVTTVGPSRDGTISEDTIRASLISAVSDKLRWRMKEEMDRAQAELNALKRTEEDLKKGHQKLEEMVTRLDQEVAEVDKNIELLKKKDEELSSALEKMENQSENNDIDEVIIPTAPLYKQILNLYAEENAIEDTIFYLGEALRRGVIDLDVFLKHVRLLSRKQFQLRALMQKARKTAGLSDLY
Sequence of DNA polymerase III PolC-type (Bacillus subtilis (strain 168)) (P13267 whole entry, looked up): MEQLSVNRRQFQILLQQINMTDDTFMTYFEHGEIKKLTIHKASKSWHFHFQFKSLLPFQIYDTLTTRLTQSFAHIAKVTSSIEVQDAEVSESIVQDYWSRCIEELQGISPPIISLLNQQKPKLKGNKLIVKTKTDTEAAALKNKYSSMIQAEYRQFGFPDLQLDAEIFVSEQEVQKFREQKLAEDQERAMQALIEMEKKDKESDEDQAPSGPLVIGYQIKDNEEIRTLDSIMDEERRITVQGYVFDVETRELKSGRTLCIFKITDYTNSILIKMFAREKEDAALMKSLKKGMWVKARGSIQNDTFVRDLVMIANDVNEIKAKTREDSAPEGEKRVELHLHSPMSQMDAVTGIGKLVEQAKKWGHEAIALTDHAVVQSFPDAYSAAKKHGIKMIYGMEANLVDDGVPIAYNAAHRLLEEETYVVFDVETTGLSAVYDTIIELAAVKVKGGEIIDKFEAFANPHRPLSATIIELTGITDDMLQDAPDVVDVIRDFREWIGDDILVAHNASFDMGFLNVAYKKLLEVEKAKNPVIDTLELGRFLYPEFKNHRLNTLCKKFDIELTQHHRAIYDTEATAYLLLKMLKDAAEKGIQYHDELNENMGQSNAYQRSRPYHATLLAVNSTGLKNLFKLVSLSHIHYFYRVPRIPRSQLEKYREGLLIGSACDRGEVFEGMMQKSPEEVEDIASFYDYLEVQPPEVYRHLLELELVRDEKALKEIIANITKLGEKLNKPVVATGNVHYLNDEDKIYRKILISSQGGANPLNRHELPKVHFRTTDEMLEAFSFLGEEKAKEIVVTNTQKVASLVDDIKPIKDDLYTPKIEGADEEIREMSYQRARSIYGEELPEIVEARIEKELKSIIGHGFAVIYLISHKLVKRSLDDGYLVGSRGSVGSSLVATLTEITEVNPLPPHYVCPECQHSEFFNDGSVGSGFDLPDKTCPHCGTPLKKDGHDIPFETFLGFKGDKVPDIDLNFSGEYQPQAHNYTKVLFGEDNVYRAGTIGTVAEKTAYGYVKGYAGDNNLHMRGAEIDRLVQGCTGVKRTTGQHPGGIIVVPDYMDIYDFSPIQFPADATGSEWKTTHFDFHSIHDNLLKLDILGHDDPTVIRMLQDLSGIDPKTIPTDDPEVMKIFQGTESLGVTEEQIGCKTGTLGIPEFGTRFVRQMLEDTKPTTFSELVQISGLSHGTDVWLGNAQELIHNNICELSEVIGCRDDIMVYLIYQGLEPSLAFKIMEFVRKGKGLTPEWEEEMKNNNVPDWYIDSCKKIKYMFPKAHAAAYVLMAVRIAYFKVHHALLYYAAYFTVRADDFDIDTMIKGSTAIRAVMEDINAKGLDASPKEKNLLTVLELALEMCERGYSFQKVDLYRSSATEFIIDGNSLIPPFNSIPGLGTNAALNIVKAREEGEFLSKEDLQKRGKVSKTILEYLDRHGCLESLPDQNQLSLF

For the molecule `NC[C@@H]1O[C@H](c2ccccc2)Cc2c1ccc(O)c2O`, the molecule was classed as inactive in [1] and in [7]. The Potency result in [2], in assay [3], in assay [4], in assay [5] and in [6] was “inactive” throughout.

Take `c1ccc2c(c1)CCC[C@H]2Nc1nc2ccccc2[nH]1`: the molecule was classed as inactive in assay [1], in assay [7] and in [8]. Also, the Potency entry in assay [2], in [3], in assay [4] and in assay [5] was “inactive” throughout.

As for `C[C@H](NC(=O)/C(C#N)=C/c1ccc(O)c(O)c1)c1ccccc1`, the molecule was called inactive in assay [1], in assay [7] and in assay [8]. For the same molecule, the Potency result in [2], in assay [3], in [4] and in [5] was “inactive” each time.

As to `N=C(N)c1ccc(OCCCCCOc2ccc(C(=N)N)cc2)cc1` (tested in a mixture with another compound), the outcome in [1], in assay [7] and in [8] was inactive. Besides, the Potency result in assay [2], in [5] and in [6] was “inactive” each time. For the same molecule, the Potency is 11.7 µM (active) in assay [3] and 10.4 µM (active) in assay [4].

Consider `CCCCCCCCCCC/C=C\C(C)(C)/C=C\CCCC(=O)O`, for which the outcome in assay [1], in assay [7] and in assay [8] was inactive. Further, the Potency entry in assay [2], in assay [3], in assay [4] and in [6] was “inactive” throughout.

Turning to `Cc1cc(Cn2cnc3c2C[C@@H](C(=O)O)N(C(=O)C(c2ccccc2)c2ccccc2)C3)ccc1N`, the molecule was called inactive in assay [1], in assay [7] and in assay [8]. For the same molecule, the Potency entry in assay [2], in [3], in assay [4], in [5] and in assay [6] was “inactive” throughout.

With `O=S(=O)(c1cccc2c(Cl)cccc12)N1CCCNCC1`, the call in assay [1], in assay [7] and in [8] was inactive. Also, the Potency result in [2], in assay [3], in assay [4], in [5] and in [6] was “inactive” each time.

As for `O=C(O)CCC/C=C\C[C@@H]1[C@@H](/C=C/[C@H](O)C2Cc3ccccc3C2)[C@@H](F)C[C@@H]1O`, the molecule was called inactive in assay [1], in assay [7] and in [8]. Moreover, the Potency entry in assay [2], in assay [3], in assay [4], in [5] and in assay [6] was “inactive” throughout.

On to `Nn1nnc2ccccc21`, for which the outcome in [1] and in [7] was inactive. For the same molecule, the Potency result in assay [2], in [3], in assay [9], in assay [5] and in [6] was “inactive” throughout.

Consider `CN(CC[C@@H](Oc1ccc(C(F)(F)F)cc1)c1ccccc1)CC(=O)O`, for which the call in assay [1] and in [7] was inactive. In addition, the Potency entry in [2], in assay [3], in assay [4], in assay [5] and in assay [6] was “inactive” each time.

Regarding `CCN(c1nc(N)c(C(=O)N=C(N)N)nc1Cl)C(C)C`, the call in assay [1], in assay [7] and in assay [8] was inactive. For the same molecule, the Potency entry in assay [2], in assay [3], in [4], in assay [5] and in [6] was “inactive” throughout.

`CC(=O)SC1CC2=CC(=O)CC[C@]2(C)C2CC[C@@]3(C)C(CC[C@@]34CCC(=O)O4)C12` (stereo partly specified): the result in [1], in assay [7] and in assay [8] was inactive. Besides, the Potency result in [2], in [3], in [4], in [5] and in [6] was “inactive” each time.

For the molecule `CC(C)(CO)Cc1cc(C(C)(C)C)c(O)c(C(C)(C)C)c1`, the molecule was called inactive in [1] and in assay [7]. The Potency result in assay [2], in assay [3], in assay [4] and in assay [5] was “inactive” each time.

`CCCCCCCCCCCCCCSCC(=O)O`: the call in [1], in assay [7] and in assay [8] was inactive. Also, the Potency result in assay [2], in [3], in assay [4], in assay [5] and in assay [6] was “inactive” each time.

On to `O=c1[nH]c(=S)[nH]c(-c2ccccc2)c1Cc1c(O)ccc2ccccc12`, for which the molecule was classed as inactive in assay [1] and in assay [7]. Further, the Potency result in [2], in assay [3], in [4] and in [5] was “inactive” each time.

`O=C1OC(=O)C2C3CCC(O3)C12` (stereo unspecified): the outcome in [1] and in [7] was inactive. Also, the Potency result in [2], in assay [3], in assay [4], in [5] and in [6] was “inactive” each time.

On to `O=c1ccn([C@@H]2O[C@H](COP(=O)(O)OP(=O)(O)O)[C@@H](O)[C@H]2O)c(=O)[nH]1`, for which, in [1], the result was inactive. Besides, the Potency result in assay [2], in assay [3], in assay [9], in [5] and in assay [6] was “inactive” in each case.

For `CN1CCN(c2nc3cc(C(F)(F)F)ccc3n3cccc23)CC1`, the call in assay [1] and in [7] was inactive. Further, the Potency result in [2], in [3], in [4], in assay [5] and in [6] was “inactive” throughout.

For the molecule `NCC(O)C1CCCCCCC1` (stereo unspecified), the molecule was called inactive in assay [1] and in [8]. Besides, the Potency result in [2], in [3], in assay [4], in assay [5] and in assay [6] was “inactive” each time.

Regarding `C=C1C[C@@]23CC[C@H]4[C@@](C)(CCC[C@@]4(C)C(=O)O)[C@@H]2CC[C@]1(O)C3`, the outcome in assay [1], in [7] and in assay [8] was inactive. Further, the Potency result in assay [2], in [3], in [4], in assay [5] and in [6] was “inactive” throughout.

`COC(=O)C(N)Cc1ccc(Cl)cc1` (stereo unspecified): the molecule was called inactive in [1]. The Potency result in [2], in assay [3], in [9], in [5] and in assay [6] was “inactive” each time.

On to `CCCOC(=O)c1c(-c2ccccc2)nc(CC)c(C(=O)SCC)c1CCC`, for which the call in assay [1] and in assay [8] was inactive. The Potency result in [2], in assay [3], in [4] and in assay [5] was “inactive” each time.

Consider `CCCCCCC(=O)OC1CC(C)(C)NC(C)(C)C1`, for which the molecule was called inactive in assay [1] and in [8]. Further, the Potency result in assay [2], in [3], in assay [4], in [5] and in assay [6] was “inactive” in each case.

Take `CCCCCCC/C=C\CCCCCCCCC(=O)O`: the result in [1], in assay [7] and in assay [8] was inactive. Further, the Potency result in [2], in assay [3], in assay [4], in assay [5] and in assay [6] was “inactive” in each case.

`CCCC[C@@]1(C2CCCC2)Cc2cc(OCC(=O)O)c(Cl)c(Cl)c2C1=O`: the molecule was classed as inactive in [1], in assay [7] and in [8]. Besides, the Potency entry in [2], in assay [3], in assay [4], in [5] and in [6] was “inactive” each time.

With `Nc1ncnc2c1nc(Sc1ccc(Cl)cc1)n2[C@H]1OC2COP(=O)(O)O[C@@H]2C1O` (stereo partly specified), the result in [1] and in [7] was inactive. Besides, the Potency entry in assay [2], in [3], in [4], in assay [5] and in [6] was “inactive” each time.

With `Nc1ccc(-c2nc3ccc(-c4nc5ccc(N)cc5[nH]4)cc3[nH]2)cc1`, the result in assay [1] and in assay [7] was inactive. The Potency entry in assay [2], in assay [3] and in assay [4] was “inactive” each time. Moreover, the Potency in assay [6] was 21.2 µM (active).

Turning to `CN1Cc2sccc2C(c2ccc(O)c(O)c2)C1` (stereo unspecified), the molecule was called inactive in [1], in [7] and in [8]. The Potency entry in assay [2], in [3], in assay [4], in [5] and in assay [6] was “inactive” throughout.
